Results from PubChem BioAssay (NCATS).
Records with an inconclusive call do not appear. Active and inactive are the calls of the source. Calls follow the shape of the dose curve; as a rule, active = well fitted inhibition curve with a large enough effect; inconclusive = small, poorly fitted or top-dose-only effect; inactive = flat fitted curve, though single readings scatter.

Experiments:
Test in all cases: qHTS profiling for inhibitors of Plasmodium falciparum proliferation (AID 504749); also: nearly all actives have a fitted effect of over 60% in size
Conditions in all cases: P. falciparum in erythrocytes, SYBR Green DNA, 72 h; series mostly up to 28.7 µM
[1] = tested on: CP315
Outline: (§1)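 P. falciparum-infected erythrocytes (0.3% parasitemia, 2.5% hematocrit final) were exposed to compounds for 72 h at 37 C in 5% CO2, then lysed with SYBR Green buffer overnight at room temperature; parasite DNA fluorescence was normalized to artemisinin and DMSO controls.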

[2] = tested on: CP335
Outline: as §1

[3] = tested on: DIV14
Outline: as §1

[4] = tested on: DIV17
Outline: as §1

[5] = tested on: CP291
Outline: as §1

[6] = tested on: CP305
Outline: as §1

[7] = tested on: CP325
Outline: as §1

[8] = tested on: CP297
Outline: as §1

[9] = tested on: CP329
Outline: as §1

[10] = tested on: DFO2036
Outline: as §1

Measured: Potency
Potency is read from the fitted curve at half-maximal effect.

CN1CCCN(C(c2ccccc2)c2ccc(Cl)cc2)CC1 (configuration not stated)
active: [2] 12 µM | [3] 1.69 µM | [4] 1.51 µM
inactive: [1]

Nc1ccc2cc3ccc(N)cc3nc2c1
active: [2] 6.01 µM | [3] 6.01 µM | [4] 12 µM

CC(NCCC(c1ccccc1)c1ccccc1)c1ccccc1 (configuration not stated)
active: [5] 13.5 µM | [6] 13.5 µM | [7] 15.1 µM | [2] 4.78 µM | [3] 5.36 µM | [4] 6.01 µM

CCCCCCCCCCCCCCCC[N+](C)(C)Cc1ccccc1
active: [5] 15.1 µM | [8] 13.5 µM | [7] 9.53 µM | [9] 10.7 µM | [2] 12 µM | [10] 2.82 µM | [3] 8.49 µM | [4] 8.49 µM

CCCCCCCCCCCCCC[N+](C)(C)C
active: [5] 4.78 µM | [8] 10.7 µM | [6] 5.36 µM | [1] 5.36 µM | [7] 6.01 µM | [9] 5.36 µM | [2] 4.26 µM | [10] 4.47 µM | [3] 6.75 µM | [4] 7.57 µM

O=C(Nc1ccc(Cl)cc1)Nc1ccc(Cl)c(Cl)c1
active: [5] 4.78 µM | [8] 7.57 µM | [6] 4.78 µM | [7] 4.26 µM | [9] 8.49 µM | [2] 3.38 µM | [10] 2.82 µM | [3] 1.35 µM | [4] 0.953 µM
inactive: [1]

Nc1c2ccccc2nc2ccccc12
active: [10] 5.01 µM | [3] 8.49 µM | [4] 7.57 µM

CCCCCCCCCCCCCCCC[n+]1ccccc1
active: [5] 6.01 µM | [8] 5.36 µM | [6] 6.75 µM | [7] 5.36 µM | [9] 7.57 µM | [2] 6.75 µM | [10] 5.62 µM | [3] 6.75 µM | [4] 6.75 µM

Nc1ncnc2nc[nH]c12
inactive: all assays above

O=S(=O)(O)c1ccc2nc(-c3ccccc3)[nH]c2c1
not listed: [3]
inactive: all other assays above

CN1CCC(Nc2ncc3ncnc(Nc4ccc(F)c(Cl)c4)c3n2)CC1
active: [5] 15.1 µM | [2] 9.53 µM | [3] 10.7 µM | [4] 8.49 µM
inactive: [1]
